Hits are enriched below; roughly 9% of the tested compounds scored in any of these assays.
PLK1 PBD block: PLK1 (human) polo-box domain binding inhibition; Plk1 PBD binding of FITC phosphopeptide, fluorescence polarization; Potency, µM, without a hit: max response, negative = inhibition, hits mostly inhibitors; 360,000 tested, 2.8% active; AID 720504; further: series mostly up to about 57 µM; on the % scale 0 is the no-effect control and ±100 the full control effect; nearly all actives have a fitted effect of over 65% in size
ALOX12 inh: blocks human arachidonate 12S-lipoxygenase | P18054 | purified 12hLO, xylenol orange hydroperoxide absorbance | Potency, µM (top dose mostly 108 µM), for inactives: top-dose activity change, negative = inhibition, usual class: inhibitors | 580,000 tested, 1.1% active; further: on the % scale 0 is the no-effect control and ±100 the full control effect
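Hydroperoxide product was detected by ferrous iron/xylenol orange as the 573 to 405 nm absorbance ratio. Arachidonic acid at 40 uM (final) was turned over for 30 min at room temperature by 150 nM human 12hLO, pH 7.0 Hepes buffer, after 15 min compound preincubation.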
HP1b chromo inh: blocks HP1-beta chromodomain binding to methylated histone tails; P83916; Potency, µM (series often up to 114 µM), for the others: at the top dose activity change, negative = inhibition, hits mostly inhibitors; 390,000 tested, 0.56% active; AlphaScreen HP1-beta / biotin-H3K9me3 peptide binding; further: nearly all actives have a fitted effect of over 70% in size
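AlphaScreen: HP1-beta (50 nM) preformed 30 min with biotin-H3(1-18)K9me3 peptide (50 nM) in PBS pH 7.4, 0.01% Tween-20. Compound added for 30 min at RT, then streptavidin donor/nickel chelate acceptor beads (10 ug/mL) for 30 min.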
BAZ2B inh: inhibitors of human BAZ2B bromodomain | AID 504333 | AlphaScreen BAZ2B-H3K14Ac peptide displacement | Q9UIF8 | 360,000 tested, 4.4% active | Potency, µM (titrated, usually from 114 µM), for inactives: at the highest dose activity change, negative = inhibition, usual class: inhibitors; further: on the % scale 0 is the no-effect control and ±100 the full control effect; nearly all actives have a fitted effect of over 60% in size
Target sequence (Q9UIF8 whole entry, looked up): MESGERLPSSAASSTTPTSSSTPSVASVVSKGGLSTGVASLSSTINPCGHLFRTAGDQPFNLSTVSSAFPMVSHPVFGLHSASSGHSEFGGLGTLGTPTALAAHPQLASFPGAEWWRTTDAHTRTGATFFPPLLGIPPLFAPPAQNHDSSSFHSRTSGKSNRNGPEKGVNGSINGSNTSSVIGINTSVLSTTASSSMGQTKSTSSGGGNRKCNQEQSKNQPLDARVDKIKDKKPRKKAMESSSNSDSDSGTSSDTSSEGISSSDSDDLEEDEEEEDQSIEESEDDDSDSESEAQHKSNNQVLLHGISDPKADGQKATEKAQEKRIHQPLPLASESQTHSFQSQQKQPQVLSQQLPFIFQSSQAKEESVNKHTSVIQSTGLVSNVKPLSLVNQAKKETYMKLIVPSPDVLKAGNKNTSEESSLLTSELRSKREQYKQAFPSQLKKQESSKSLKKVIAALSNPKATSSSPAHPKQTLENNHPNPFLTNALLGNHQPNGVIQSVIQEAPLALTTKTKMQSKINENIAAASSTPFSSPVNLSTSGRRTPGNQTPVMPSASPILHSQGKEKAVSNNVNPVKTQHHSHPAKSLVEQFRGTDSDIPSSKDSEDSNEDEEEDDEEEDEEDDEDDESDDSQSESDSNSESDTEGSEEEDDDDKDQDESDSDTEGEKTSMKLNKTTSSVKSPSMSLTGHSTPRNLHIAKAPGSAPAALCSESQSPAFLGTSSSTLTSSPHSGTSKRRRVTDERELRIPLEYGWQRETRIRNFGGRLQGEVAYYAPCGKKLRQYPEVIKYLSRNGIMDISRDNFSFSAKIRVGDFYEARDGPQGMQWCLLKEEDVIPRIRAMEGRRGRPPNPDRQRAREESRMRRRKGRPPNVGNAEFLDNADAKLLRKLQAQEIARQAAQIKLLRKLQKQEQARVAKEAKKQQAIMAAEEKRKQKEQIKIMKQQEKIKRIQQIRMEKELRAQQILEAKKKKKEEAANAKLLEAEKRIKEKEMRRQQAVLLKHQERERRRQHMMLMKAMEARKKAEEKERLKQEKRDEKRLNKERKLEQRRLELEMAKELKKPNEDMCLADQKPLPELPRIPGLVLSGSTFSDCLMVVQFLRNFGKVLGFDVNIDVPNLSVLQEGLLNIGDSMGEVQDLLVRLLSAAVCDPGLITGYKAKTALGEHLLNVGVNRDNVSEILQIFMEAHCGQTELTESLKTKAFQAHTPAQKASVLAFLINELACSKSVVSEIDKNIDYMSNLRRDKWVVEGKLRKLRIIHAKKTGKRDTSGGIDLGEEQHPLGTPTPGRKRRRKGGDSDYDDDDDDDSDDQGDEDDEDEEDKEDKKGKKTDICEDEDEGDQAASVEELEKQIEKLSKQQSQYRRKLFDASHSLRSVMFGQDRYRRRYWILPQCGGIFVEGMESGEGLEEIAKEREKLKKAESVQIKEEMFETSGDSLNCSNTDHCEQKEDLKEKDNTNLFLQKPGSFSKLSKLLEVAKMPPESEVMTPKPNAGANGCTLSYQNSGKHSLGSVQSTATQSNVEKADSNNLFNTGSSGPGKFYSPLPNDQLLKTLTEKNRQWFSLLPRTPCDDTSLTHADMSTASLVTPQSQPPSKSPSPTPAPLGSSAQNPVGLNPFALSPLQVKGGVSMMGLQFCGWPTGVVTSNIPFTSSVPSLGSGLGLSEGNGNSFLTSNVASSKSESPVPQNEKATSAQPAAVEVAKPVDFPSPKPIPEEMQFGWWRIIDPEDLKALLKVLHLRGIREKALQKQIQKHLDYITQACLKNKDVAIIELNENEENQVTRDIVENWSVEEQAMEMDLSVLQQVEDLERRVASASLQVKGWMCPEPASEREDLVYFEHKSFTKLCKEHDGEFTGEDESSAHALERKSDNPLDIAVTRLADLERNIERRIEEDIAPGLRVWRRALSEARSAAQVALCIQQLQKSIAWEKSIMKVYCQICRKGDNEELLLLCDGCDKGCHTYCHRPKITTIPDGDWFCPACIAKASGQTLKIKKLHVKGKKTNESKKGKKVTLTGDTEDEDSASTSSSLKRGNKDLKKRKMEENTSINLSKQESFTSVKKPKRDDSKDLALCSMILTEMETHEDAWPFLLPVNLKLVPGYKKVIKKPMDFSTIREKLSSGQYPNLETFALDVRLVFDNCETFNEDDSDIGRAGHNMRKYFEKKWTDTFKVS
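AlphaScreen displacement of biotin-H3(5-23)K14Ac peptide (50 nM final) from BAZ2B (50 nM final) in PBS pH 7.4, 0.01% Tween-20; complex preformed 30 min RT, then compounds (top 110 uM) 30 min RT, beads 20 min dark.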
G9a block: G9a (human) methyltransferase inhibition. G9a H3K9 monomethylation, AlphaScreen, 2 h. Q96KQ7. Potency, µM (doses to about 102 µM), without a hit: at the highest dose activity, negative = inhibition, most hits filed as inhibitors. 350,000 tested, 8.8% active; further: on the % scale 0 is the no-effect control and ±100 the full control effect; nearly all actives have a fitted effect of over 75% in size
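Methyltransferase reactions run at room temperature for 2 h (20 nM enzyme, 500 nM biotin-H3K9 peptide, 20 uM SAM) after a 15 min compound preincubation; product detected by AlphaScreen beads and anti-H3K9me1 antibody.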
JMJD2A Tudor inh: blocks the human JMJD2A Tudor domain; O75164; AlphaScreen JMJD2A-Tudor / H3K4me3 peptide binding; Potency, µM (titrated, usually from 114 µM), for the others: top-dose activity change, negative = inhibition, hits mostly inhibitors; 390,000 tested, 4.4% active; further: on the % scale 0 is the no-effect control and ±100 the full control effect; nearly all actives have a fitted effect of over 50% in size
Starred values were filed as active, the others as inactive; i = inactive; u = inconclusive; x = not tested or not shown; [ ] = dose if it differs, or a comment. The call rests on the fitted dose curve; in most records, active means well fitted curve in the direction sought with a large enough effect; inconclusive means small, poorly fitted or top-dose-only effect, or another doubt; inactive means no such curve, though single readings can be large; an effect the other way counts as inactive or inconclusive. Potency means the concentration at half of the fitted maximal effect.

SMILES	PLK1 PBD block	ALOX12 inh	HP1b chromo inh	BAZ2B inh	G9a block	JMJD2A Tudor inh
O=C(COC(=O)/C=C/c1cccc(C(F)(F)F)c1)Nc1ccc(Cl)cn1	-0.8%	9.2%	32.7%	9.1%	14.2%[59 µM]	-5.4%
Cc1c(C(=O)NCc2ccc(F)cc2)oc2ccc(S(=O)(=O)N3CCOCC3)cc12	-1.9%	19.2%	15.6%	6.0%	2.0%	4.2%
CC1CN(CCOc2cccc(Oc3ccccc3)c2)CC(C)O1 (configuration not stated)	-1.7%	u	u	50.1µM*	10µM*	20µM*
COc1ccc(NC(=O)c2c(NCc3cccs3)sc3c2CCCC3)c(OC)c1	x	-9.6%	-3.9%	u	u	u
CCC(C)NC(=O)CN1C(=O)c2cccnc2Sc2ccccc21 (configuration not stated)	x	-7.8%	66.9%	-33.0%	3.4%[59 µM]	0.7%
CCN(CC(=O)Nc1ccc(NC(C)=O)cc1)C(=O)Cc1coc2cc(C)c(C)cc12	3.7%	-24.6%	20.6%	6.4%	50.1µM*	-14.8%
C=CCN1C(c2ccccc2)=CS/C1=C(/C#N)c1nnc(N2CCOCC2)n1-c1ccccc1	21.2µM*	-14.3%	14.3%	-34.3%	u	u
CN1CCN(Cc2nc3c([nH]2)c(=O)[nH]c(=O)n3C)CC1	-8.4%	u	-2.3%	-3.7%	u	10µM*
Cc1cccc(C(=O)NNS(=O)(=O)c2ccccc2[N+](=O)[O-])c1	u	u	7.9%	-6.9%	u	u
COCCN(C(=O)c1ccc(-c2ccc([N+](=O)[O-])cc2)o1)c1c(N)n(CC(C)C)c(=O)[nH]c1=O	-9.5%	-12.6%	22.8%	-1.4%	44.7µM*	-15.2%
COc1ccc2[nH]c(=O)c(CN(C3CCCCC3)C(c3nnnn3Cc3ccco3)C(C)C)cc2c1 (configuration not stated)	u	x	u	-9.1%	22.4µM*	u
CC(C)(C)c1ccc(C(=O)Nc2nnc(C3=COCCO3)o2)cc1	-8.0%	102.0%	17.2%	u	-1.0%	-12.5%
COc1ccc(S(=O)(=O)Nc2ccc(S(=O)(=O)N3CCOCC3)cc2)cc1C	-13.4%	0.0%	17.8%	-0.5%	4.0%[59 µM]	-14.5%
CC(C)N(C)CCOC(=O)c1ccccc1Cl	-9.7%	6.6%	17.4%	u	-6.8%[59 µM]	-4.1%
CCCCN(Cc1cc2cc(OC)ccc2[nH]c1=O)C(=O)c1ccccn1	u	u	-9.8%	-24.4%	u	-11.6%
COc1ccc(C(=O)/C(C#N)=N/Nc2ccc([N+](=O)[O-])cc2)cc1	-15.3%	u	u	7.08µM*	2µM*	7.94µM*
O=C(NC(=O)N1CCCCCC1)c1ccc(Cl)cc1	-4.0%	0.0%	32.9%	1.1%	56.2%	-16.7%
Cc1ccc(NC(=O)CCS(=O)(=O)c2ccc3nc(C)sc3c2)cc1	26.7µM*	439.3%	26.0%	-2.9%	27.2%	-27.5%
C=CCOc1cccc(CNc2ccc3[nH]c(=O)[nH]c3c2)c1	0.3%	-3.2%	-25.4%	u	20µM*	u
Cn1nccc1CN1CCC2(C1)C(=O)N(c1ccccc1)c1ccccc12 (configuration not stated)	x	3.6%[6.33 µM]	x	x	x	x
CN(C)C(=O)c1ccc(SC(=S)NCc2ccccc2)cc1	2.67µM*	-49.5%	x	x	x	x
CNC(=S)Nc1ccc(C)c(NC(=S)NC)c1	u	-10.0%	u	-26.1%	28.2µM*	-15.5%
Oc1ccccc1-c1nc(NCc2ccco2)c2ccccc2n1	-2.4%	u	13.2%	-12.4%	4.6%[12.7 µM]	-19.8%
Cc1nc(S/C(=C/c2ccc(-c3ccc(C(=O)O)cc3)o2)C(=O)O)n[nH]1	-10.6%	-19.1%	u	10µM*	11.2µM*	20µM*
CCN(CC)C(=O)Cn1cnc([N+](=O)[O-])n1	-2.7%	3.3%	10.9%	4.6%	26.5%	-7.9%
SMILES	PLK1 PBD block	ALOX12 inh	HP1b chromo inh	BAZ2B inh	G9a block	JMJD2A Tudor inh
O=C(O)c1cccc(NC(=O)c2ccc3c(c2)C(=O)N(CC2CCCO2)C3=O)c1 (configuration not stated)	-1.9%	-18.6%	38.2%	-3.4%	12.7%	4.2%
COc1ccc(/C=N/Nc2ncccc2[N+](=O)[O-])c(OC)c1	-4.8%	-16.2%	u	39.8µM*	28.2µM*	50.1µM*
O=C(CSC1=Nc2ccccc2C2=NC(c3ccccc3)C(=O)N12)Nc1ccccc1Cl (configuration not stated)	x	-13.7%	x	x	x	x
O=C(Nc1ccc([C@@H](O)[C@H]2COCC(=O)N2Cc2ccccn2)cc1)c1ccc(F)c(Cl)c1	x	34.0%	x	x	x	x
C=CCNc1nc(C(=O)OCC(=O)Nc2cc(S(C)(=O)=O)ccc2Cl)cs1	-8.3%	4.7%	32.1%	6.6%	44.7µM*	-2.1%
Oc1nc(-c2ccc(Cl)cc2)n2ccncc12	-15.1%	-6.9%	37.5%	79.4µM*	14.1µM*	u
O=C(c1ccco1)N1CCN(CCCCOc2ccc(F)cc2)CC1	-1.5%	31.6µM*	23.9%	-30.3%	u	-9.3%
O=C(Nc1ccc2c(c1)OCCO2)c1cccnc1	u	-4.2%	30.4%	u	-0.7%[59 µM]	89.1µM*
Cc1ccc(Nc2nc3nonc3[nH]c2=O)cc1	0.7%	u	38.0%	-25.6%	u	-2.2%
N=C1/C(=C/c2ccco2)C(=O)N=C2SC(CC(=O)N3CCCC3)=NN12	u	-3.9%	-4.0%	u	39.8µM*	79.4µM*
COc1ccc(C(=O)Nc2nc(N)n(-c3ccccc3)n2)cc1OC	1.8%	-2.1%	27.6%	u	34.7%	-25.8%
O=C1c2ccccc2C(=O)N1CCCc1nc(-c2ccccn2)no1	29.9µM*	0.0%	-13.5%	u	21.6%[59 µM]	79.4µM*
COc1cccc(NC(=O)CN(C)C(=O)c2cc(-c3ccc(F)cc3)nc3ccccc23)c1	0.1%	-9.4%	16.0%	1.0%	-39.0%	u
COC(=O)/C=C1/N/C(=N\c2nc(C)cc(C)n2)N(c2cccc(C)c2)C1=O	-5.9%	u	24.1%	-21.3%	-27.5%	22.4µM*
COc1ccc(OCC(=O)N/N=C\c2ccco2)cc1	-4.8%	313.1%	27.0%	-19.9%	4.8%	5.8%
O=C(OCCCCN1C(=O)c2ccccc2C1=O)c1n[nH]c2ccccc12	-5.4%	0.0%	7.8%	3.7%	50.1µM*	u
CC(=O)c1cccc(NC(=O)C(C)OC(=O)/C=C/c2cccs2)c1 (configuration not stated)	-6.2%	u	12.4%	7.7%	-40.8%	-9.0%
COc1cc(OC)c2cc(C(=O)NCCC(=O)Nc3ccc4c(c3)OCCO4)n(C)c2c1	x	-0.4%	x	x	x	x

Bioassay records (PubChem BioAssay)
